# Experimental data from publication PMC7862700, “An all-to-all approach to the identification of sequence-specific readers for epigenetic DNA modifications on cytosine”.
# What was measured:
# Experiment in all cases: DAPPL (digital affinity profiling via proximity ligation, sequencing); 10 mM Tris-HCl pH 7.5, 50 mM NaCl, 1 mM DTT, 4% glycerol, room temperature, 30 min; GST-TFs on glutathione beads, 16-mer random dsDNA library, 0.1% formaldehyde crosslink after washing; high values mean tight binding
# Settings in all cases: protein: recombinant; tags: N-terminal GST; dsDNA, one strand shown
# [1] = molecular target: T1, FLI1 (Homo sapiens, UniProt Q01543 1-452)
# T1 sequence: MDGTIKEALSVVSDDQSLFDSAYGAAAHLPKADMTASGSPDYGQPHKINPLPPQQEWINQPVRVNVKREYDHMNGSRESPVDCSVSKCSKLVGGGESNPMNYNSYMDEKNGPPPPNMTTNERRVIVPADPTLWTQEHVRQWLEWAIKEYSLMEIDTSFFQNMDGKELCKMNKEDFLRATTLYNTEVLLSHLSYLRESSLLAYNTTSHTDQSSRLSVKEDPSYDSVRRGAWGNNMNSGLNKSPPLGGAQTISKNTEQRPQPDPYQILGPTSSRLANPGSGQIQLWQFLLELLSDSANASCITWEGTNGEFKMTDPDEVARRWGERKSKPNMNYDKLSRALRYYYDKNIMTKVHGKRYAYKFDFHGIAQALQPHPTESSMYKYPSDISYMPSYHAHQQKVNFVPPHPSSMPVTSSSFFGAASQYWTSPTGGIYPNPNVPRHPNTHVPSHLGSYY
# Outline: (§1)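 Human transcription factors fused to GST were expressed in yeast, captured on glutathione beads, given DNA barcodes and pooled with a GST-only negative control. Pools were incubated with 200 nmole of a 16-mer random double-stranded DNA library in Tris/NaCl/DTT/glycerol buffer at room temperature for 30 min. They were then washed, crosslinked with 0.1% formaldehyde, proximity-ligated (BsaI/T4 ligase, 1 h, 37 °C), PCR-amplified and sequenced on an Illumina NextSeq500. Binding signal is each 6-mer's read frequency for a factor divided by its frequency for the GST control.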
# [2] = molecular target: T2, ELK1 (Homo sapiens, UniProt P19419 1-428)
# T2 sequence: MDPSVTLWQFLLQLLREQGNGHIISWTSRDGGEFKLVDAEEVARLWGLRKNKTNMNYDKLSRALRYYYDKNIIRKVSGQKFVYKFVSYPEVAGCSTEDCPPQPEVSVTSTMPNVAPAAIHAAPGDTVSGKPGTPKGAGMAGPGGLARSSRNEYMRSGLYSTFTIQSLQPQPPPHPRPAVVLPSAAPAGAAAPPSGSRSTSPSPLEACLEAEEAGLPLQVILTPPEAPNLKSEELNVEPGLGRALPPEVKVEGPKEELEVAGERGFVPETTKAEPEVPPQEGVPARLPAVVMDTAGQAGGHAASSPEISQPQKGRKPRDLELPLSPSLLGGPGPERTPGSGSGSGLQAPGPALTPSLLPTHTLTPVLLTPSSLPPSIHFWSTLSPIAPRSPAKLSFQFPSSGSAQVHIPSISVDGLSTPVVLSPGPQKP
# Outline: as §1
# [3] = molecular target: T3, ERG (Homo sapiens, UniProt P11308 1-479)
# T3 sequence: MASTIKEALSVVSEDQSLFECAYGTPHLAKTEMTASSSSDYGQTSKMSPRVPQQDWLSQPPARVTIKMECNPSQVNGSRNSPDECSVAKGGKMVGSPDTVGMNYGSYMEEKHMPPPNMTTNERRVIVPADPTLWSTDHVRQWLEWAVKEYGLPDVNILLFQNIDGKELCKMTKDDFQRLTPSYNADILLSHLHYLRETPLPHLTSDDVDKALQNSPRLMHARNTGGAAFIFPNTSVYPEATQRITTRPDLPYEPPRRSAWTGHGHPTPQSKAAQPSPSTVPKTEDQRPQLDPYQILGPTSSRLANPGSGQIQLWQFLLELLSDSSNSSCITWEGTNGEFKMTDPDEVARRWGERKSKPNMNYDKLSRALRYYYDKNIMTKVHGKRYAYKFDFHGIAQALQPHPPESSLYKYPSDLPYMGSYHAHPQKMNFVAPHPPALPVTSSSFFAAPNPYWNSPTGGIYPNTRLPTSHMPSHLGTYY
# Outline: as §1
# [4] = molecular target: ELF1 (Homo sapiens, UniProt P32519 1-619)
# Outline: as §1
# [5] = molecular target: T4, EHF (Homo sapiens, UniProt Q9NZC4 1-300)
# T4 sequence: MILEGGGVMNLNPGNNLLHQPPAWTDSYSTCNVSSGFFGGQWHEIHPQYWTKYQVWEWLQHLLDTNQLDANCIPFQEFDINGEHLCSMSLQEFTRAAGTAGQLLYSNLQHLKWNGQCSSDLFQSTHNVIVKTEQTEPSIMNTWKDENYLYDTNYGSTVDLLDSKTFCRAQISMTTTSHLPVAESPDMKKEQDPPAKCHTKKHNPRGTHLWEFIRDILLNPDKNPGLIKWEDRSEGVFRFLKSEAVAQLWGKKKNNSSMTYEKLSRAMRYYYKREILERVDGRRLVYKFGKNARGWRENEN
# Outline: as §1
# [6] = molecular target: T5, SPIC (Homo sapiens, UniProt Q8N5J4 1-248)
# T5 sequence: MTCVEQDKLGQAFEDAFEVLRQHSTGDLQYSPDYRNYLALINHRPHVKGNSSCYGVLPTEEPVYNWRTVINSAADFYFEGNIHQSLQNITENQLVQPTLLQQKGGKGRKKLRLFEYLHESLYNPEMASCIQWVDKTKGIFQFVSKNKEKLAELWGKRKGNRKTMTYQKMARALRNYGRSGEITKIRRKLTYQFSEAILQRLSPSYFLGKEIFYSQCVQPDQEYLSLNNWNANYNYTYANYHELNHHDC
# Outline: as §1
# [7] = molecular target: ELF4 (Homo sapiens, UniProt Q99607 1-663)
# Outline: as §1
# [8] = molecular target: T6, ELK4 (Homo sapiens, UniProt P28324-2 1-405)
# T6 sequence: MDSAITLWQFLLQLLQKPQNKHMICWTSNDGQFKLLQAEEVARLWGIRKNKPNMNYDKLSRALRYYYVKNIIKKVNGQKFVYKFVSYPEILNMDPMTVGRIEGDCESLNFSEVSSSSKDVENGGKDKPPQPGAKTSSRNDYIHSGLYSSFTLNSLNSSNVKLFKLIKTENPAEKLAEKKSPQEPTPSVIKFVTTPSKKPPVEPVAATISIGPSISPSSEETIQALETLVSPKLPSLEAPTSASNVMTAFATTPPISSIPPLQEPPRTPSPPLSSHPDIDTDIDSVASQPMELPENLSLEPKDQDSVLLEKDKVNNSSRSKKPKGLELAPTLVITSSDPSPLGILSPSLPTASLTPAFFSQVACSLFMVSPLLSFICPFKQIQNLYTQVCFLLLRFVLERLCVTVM
# Outline: as §1
# [9] = molecular target: T7, ERF (Homo sapiens, UniProt P50548 1-548)
# T7 sequence: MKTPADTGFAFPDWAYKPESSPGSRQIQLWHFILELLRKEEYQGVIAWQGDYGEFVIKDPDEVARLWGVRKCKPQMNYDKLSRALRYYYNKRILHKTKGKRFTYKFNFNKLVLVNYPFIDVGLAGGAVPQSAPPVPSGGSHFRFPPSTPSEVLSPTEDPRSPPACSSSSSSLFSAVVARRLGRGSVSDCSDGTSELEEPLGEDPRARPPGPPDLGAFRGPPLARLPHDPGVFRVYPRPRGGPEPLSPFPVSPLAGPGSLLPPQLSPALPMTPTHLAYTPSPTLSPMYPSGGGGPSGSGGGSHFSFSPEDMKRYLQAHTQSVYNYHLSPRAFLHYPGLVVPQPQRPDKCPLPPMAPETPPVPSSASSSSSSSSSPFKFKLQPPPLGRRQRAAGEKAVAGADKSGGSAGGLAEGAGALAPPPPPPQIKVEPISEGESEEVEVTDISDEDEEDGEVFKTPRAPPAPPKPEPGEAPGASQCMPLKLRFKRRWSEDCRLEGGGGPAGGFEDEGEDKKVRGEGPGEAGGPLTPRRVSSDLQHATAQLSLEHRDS
# Outline: as §1
# [10] = molecular target: T8, ETV3L (Homo sapiens, UniProt Q6ZN32 1-361)
# T8 sequence: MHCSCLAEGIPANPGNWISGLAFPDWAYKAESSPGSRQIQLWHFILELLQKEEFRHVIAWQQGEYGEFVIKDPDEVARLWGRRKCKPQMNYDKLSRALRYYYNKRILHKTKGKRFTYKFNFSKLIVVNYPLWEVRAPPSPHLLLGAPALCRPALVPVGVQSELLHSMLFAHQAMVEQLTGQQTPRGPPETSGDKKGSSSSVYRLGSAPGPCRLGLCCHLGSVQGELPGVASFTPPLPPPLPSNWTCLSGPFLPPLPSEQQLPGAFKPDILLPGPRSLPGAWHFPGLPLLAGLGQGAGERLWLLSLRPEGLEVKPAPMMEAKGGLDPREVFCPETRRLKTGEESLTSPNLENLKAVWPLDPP
# Outline: as §1
# [11] = molecular target: T9, ETV3 (Homo sapiens, UniProt P41162-2 1-143)
# T9 sequence: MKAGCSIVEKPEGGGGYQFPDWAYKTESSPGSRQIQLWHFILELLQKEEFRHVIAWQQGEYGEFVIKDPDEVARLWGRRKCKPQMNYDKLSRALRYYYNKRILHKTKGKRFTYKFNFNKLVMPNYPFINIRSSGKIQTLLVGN
# Outline: as §1
# [12] = molecular target: SPIB (Homo sapiens, UniProt Q01892 1-262)
# Outline: as §1
# [13] = molecular target: T10, ELF3 (Homo sapiens, UniProt P78545 1-371)
# T10 sequence: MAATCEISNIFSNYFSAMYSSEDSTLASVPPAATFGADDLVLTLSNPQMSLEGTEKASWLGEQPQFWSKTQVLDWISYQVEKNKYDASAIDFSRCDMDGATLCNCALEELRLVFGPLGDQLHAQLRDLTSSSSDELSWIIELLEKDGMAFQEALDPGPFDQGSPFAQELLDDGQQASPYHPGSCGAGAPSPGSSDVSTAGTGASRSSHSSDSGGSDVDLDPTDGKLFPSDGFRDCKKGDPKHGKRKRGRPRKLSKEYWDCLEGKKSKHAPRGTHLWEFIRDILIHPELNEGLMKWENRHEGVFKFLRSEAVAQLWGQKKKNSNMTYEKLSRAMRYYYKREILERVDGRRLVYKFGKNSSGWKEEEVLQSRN
# Outline: as §1
# [14] = molecular target: T11, ETV7 (Homo sapiens, UniProt Q9Y603 1-341)
# T11 sequence: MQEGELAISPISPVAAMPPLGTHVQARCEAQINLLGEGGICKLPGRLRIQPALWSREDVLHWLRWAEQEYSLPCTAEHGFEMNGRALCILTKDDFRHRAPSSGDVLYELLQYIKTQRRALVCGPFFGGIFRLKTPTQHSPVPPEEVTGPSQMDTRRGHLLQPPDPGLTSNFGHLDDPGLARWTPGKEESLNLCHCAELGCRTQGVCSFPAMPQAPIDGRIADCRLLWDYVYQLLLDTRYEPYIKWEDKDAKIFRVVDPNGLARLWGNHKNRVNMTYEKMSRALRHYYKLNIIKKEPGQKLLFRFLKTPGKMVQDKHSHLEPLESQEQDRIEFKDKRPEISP
# Outline: as §1
# [15] = molecular target: ETV6 (Homo sapiens, UniProt P41212 1-452)
# Outline: as §1
# ELF1, sequence (P32519 whole entry): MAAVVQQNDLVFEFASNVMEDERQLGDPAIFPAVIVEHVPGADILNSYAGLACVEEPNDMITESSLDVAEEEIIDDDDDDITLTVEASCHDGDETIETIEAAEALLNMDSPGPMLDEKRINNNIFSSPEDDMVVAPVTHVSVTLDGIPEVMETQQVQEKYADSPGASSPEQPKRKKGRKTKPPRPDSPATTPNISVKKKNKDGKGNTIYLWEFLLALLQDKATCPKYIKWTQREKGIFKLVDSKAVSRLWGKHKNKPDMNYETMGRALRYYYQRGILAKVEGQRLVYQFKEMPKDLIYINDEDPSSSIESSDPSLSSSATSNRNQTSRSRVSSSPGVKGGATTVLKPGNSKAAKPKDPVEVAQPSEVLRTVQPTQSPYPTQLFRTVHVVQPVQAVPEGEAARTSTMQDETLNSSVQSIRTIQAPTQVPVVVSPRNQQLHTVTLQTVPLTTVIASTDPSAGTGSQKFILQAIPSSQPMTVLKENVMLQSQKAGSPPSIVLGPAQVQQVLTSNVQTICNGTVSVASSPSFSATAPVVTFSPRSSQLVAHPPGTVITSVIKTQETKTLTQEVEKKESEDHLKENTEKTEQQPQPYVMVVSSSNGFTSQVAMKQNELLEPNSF
# ELF4, sequence (Q99607 whole entry): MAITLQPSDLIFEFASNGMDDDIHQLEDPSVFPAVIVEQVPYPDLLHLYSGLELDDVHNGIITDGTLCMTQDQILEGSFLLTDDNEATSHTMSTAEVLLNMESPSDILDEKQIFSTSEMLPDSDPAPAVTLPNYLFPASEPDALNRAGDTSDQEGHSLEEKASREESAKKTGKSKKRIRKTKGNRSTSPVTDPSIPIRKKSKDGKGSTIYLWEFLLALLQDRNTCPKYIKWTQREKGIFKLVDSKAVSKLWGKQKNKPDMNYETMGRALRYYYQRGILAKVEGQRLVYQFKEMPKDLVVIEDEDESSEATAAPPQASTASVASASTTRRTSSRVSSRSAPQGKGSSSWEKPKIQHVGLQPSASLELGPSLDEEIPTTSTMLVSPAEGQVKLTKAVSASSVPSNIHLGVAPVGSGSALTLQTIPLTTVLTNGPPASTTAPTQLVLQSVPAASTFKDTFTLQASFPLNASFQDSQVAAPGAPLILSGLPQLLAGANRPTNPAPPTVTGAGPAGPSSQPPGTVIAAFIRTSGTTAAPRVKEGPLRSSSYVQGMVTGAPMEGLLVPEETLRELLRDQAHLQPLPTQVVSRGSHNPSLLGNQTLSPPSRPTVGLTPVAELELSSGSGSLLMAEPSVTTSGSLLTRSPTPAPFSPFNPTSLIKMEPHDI
# SPIB, sequence (Q01892 whole entry): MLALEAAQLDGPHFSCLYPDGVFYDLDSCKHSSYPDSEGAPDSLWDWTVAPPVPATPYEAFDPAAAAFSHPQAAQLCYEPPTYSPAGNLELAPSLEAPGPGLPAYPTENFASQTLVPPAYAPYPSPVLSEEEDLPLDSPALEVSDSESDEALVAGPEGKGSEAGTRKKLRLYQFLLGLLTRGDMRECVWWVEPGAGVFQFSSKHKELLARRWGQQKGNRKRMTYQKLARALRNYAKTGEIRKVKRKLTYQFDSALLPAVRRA
# ETV6, sequence (P41212 whole entry): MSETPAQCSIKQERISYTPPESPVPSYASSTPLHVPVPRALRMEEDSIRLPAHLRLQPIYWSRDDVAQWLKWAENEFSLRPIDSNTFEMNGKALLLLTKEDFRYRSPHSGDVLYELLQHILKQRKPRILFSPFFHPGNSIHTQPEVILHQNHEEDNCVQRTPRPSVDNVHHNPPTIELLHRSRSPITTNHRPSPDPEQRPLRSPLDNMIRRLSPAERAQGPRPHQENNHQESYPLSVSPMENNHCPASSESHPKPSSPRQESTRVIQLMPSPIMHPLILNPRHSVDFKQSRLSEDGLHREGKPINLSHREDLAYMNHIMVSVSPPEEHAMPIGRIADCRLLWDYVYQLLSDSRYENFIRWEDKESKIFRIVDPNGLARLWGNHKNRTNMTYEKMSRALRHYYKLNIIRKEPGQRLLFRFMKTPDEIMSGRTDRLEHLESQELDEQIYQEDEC
Sequence,binding signal [1],binding signal [2],binding signal [3],binding signal [4],binding signal [5],binding signal [6],binding signal [7],binding signal [8],binding signal [9],binding signal [10],binding signal [11],binding signal [12],binding signal [13],binding signal [14],binding signal [15]
CGCCAT,"1.08 fold enrichment (6-mer frequency, TF over GST control)","1.01 fold enrichment (6-mer frequency, TF over GST control)","1.02 fold enrichment (6-mer frequency, TF over GST control)","1.02 fold enrichment (6-mer frequency, TF over GST control)","1.01 fold enrichment (6-mer frequency, TF over GST control)","1.06 fold enrichment (6-mer frequency, TF over GST control)","1.12 fold enrichment (6-mer frequency, TF over GST control)","1.1 fold enrichment (6-mer frequency, TF over GST control)","1.08 fold enrichment (6-mer frequency, TF over GST control)","1.08 fold enrichment (6-mer frequency, TF over GST control)","1.02 fold enrichment (6-mer frequency, TF over GST control)",,,,
AATGTG,"1.04 fold enrichment (6-mer frequency, TF over GST control)",,,"1 fold enrichment (6-mer frequency, TF over GST control)",,"1.02 fold enrichment (6-mer frequency, TF over GST control)","1.03 fold enrichment (6-mer frequency, TF over GST control)",,"1.01 fold enrichment (6-mer frequency, TF over GST control)",,,"1 fold enrichment (6-mer frequency, TF over GST control)","1.07 fold enrichment (6-mer frequency, TF over GST control)","1.02 fold enrichment (6-mer frequency, TF over GST control)","1.01 fold enrichment (6-mer frequency, TF over GST control)"
